Active and inactive are the calls of the source. Unless noted, how the calls were made is not given here.

The subject of experiment [1] is Wnt5a (protein binding on small-molecule microarray). The experiment can be described thus: small molecules binding Wnt5a protein – biophysical, small-molecule microarray, 635/667 nm fluorescence, primary screen (AID 1142).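 Further: fluorescence read at 667 nm with signal to noise per printed feature.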 Conditions: 635 nm fluorescence, higher = more signal.
Experiment [2] in a line: ATP-based viability of Huh7 replicon cells – cell-based, CellTiter-Glo luminescence, basal, 48 h, cytotoxicity control for HCV replication inhibitor project, primary screen (AID 1143).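 Further: Huh7 hepatoma cells carrying a hepatitis C replication reporter with no stimulus; test concentration not given here.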 As to conditions: higher = more signal, called active from +8 up or from −8 down. Background: In antiviral work, replicon cells carry a viral genome segment that copies itself.
A short description of experiment [3]: Pseudomonas biofilm growth suppression – PAO1 strain, BacTiter-Glo luminescence, LB-PBS, primary screen (AID 1144). As to conditions: P. aeruginosa PAO1 biofilm, 12 h, higher = more signal.
Experiment [4] can be described thus: basal CRE-LacZ reporter activity in PC12 – cell-based, unstimulated, primary screen (AID 1145). As to conditions: no forskolin, luminescence, 4.5 h, higher = more signal, called active from +8 up or from −8 down.
Experiment [5] can be described thus: forskolin-driven CRE-LacZ activity in PC12 – cell-based, CRE-LacZ reporter, forskolin-stimulated, primary screen (AID 1146).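 Further: PC12 cells with 6xCRE LacZ reporter stimulated by forskolin 10 µM; beta-galactosidase reporter signal reflecting CREB driven transcription.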 Conditions: luminescence, 4.5 h, higher = more signal, called active from +8 up or from −8 down.
The target in experiment [6] is Streptavidin (Streptomyces avidinii) (UniProt P22629). The experiment can be described thus: compounds binding control protein streptavidin – biophysical, small-molecule microarray, 635/667 nm fluorescence, artefact control for SMM compound annotation, primary screen (AID 1147).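 Further: signal reflects streptavidin binding to arrayed compounds as a control protein.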 Conditions: higher = more signal.
Experiment [7] in a line: probe aInhba binding on compound microarray – biochemical, small-molecule microarray, 635/667 nm fluorescence, primary screen (AID 1148).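 Further: score merges 667nm spot fluorescence with signal-to-noise for antibody binding to printed compounds.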 Conditions: higher = more signal.
Experiment [8] has as its target Torsin-1A (Homo sapiens) (UniProt O14656). The experiment can be described thus: TOR1A wild-type binding on microarray – cell lysate, small-molecule microarray, lysate, 635/667 nm, primary screen (AID 1149). As to conditions: COS7 hTOR1A-WT lysate, 635 nm fluorescence, higher = more signal.
The target is the same in experiment [9]. The experiment can be described thus: torsin A mutant lysate binding on microarrays – cell lysate, small-molecule microarray, COS7 lysate, 635/667 nm fluorescence, primary screen (AID 1150).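 Further: score pools 667 nm emission and signal to noise measuring lysate protein binding.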 Conditions: COS7 hTOR1A mutant lysate, 635 nm fluorescence, higher = more signal.
In experiment [10] the test system is Sonic hedgehog protein (Shh). The experiment can be described thus: Sonic hedgehog microarray binding compounds – biochemical, small-molecule microarray, 635/667 nm fluorescence, primary screen (AID 1151).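 Further: Shh protein binding to compounds spotted on small-molecule microarray slides; score combines spot fluorescence intensity with signal-to-noise across triplicate slides.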 As to conditions: 635 nm fluorescence, higher = more signal.
A short description of experiment [11]: optical density shifts of acrAB sulA E. coli – strain DRC41, OD650, 48 h, E. coli filamentation inducer project, primary screen (AID 1152).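 Further: E. coli MC1000 strain DRC41 lacking acrAB efflux pump and sulA.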 Conditions: higher = more signal, called active from +8 up or from −8 down.
Experiment [12] in a line: probe aLefty1 binding on compound microarray – biochemical, small-molecule microarray, 635/667 nm fluorescence, primary screen (AID 1153).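 Further: score merges spot fluorescence with signal-to-noise ratio from the scanned slide images.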 As to conditions: higher = more signal.
A short description of experiment [13]: plasmodial surface anion channel blockers, osmotic lysis – cell-based, P. falciparum Indochina, OD700, 1 h, primary screen (AID 1154). As to conditions: P. falciparum Indochina infected RBC osmotic lysis, higher = more signal, called active from +8 up or from −8 down.
The nature of experiment [14]: plasmodial surface anion channel blockers, osmotic lysis – cell-based, P. falciparum Indochina, OD700, 2 h, primary screen (AID 1155).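 Further: lysis reports solute entry through the parasite surface anion channel PSAC.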 Conditions: P. falciparum Indochina infected erythrocytes, higher = more signal, called active from +8 up or from −8 down.
The nature of experiment [15]: changes in parasitized red cell lysis, either direction – P. falciparum Indochina, OD700, 3 h, PSAC antagonist project, primary screen (AID 1156). As to conditions: P. falciparum-infected erythrocytes, osmotic lysis, higher = more signal, called active from +8 up or from −8 down.
Experiment [16] in a line: plasmodial surface anion channel blockers, osmotic lysis – cell-based, P. falciparum Indochina, OD700, 18 h, primary screen (AID 1157). As to conditions: P. falciparum Indochina infected erythrocytes, osmotic lysis OD700, 18 h; higher = more signal, called active from +8 up or from −8 down.
Experiment [17] can be described thus: S6 kinase pathway phospho-S6 level changes – cell-based, A549, cytoblot, luminescence, serum-stimulated, primary screen (AID 1158).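 Further: serum-stimulated A549 lung adenocarcinoma cells; signal is phosphorylated S6 detected by cytoblot immunostaining with HRP secondary.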 Conditions: 5 h, higher = more signal.
Experiment [18] concerns the target NADPH oxidase 2 (Homo sapiens) (UniProt P04839). The experiment can be described thus: compounds shifting NOX2 Amplex Red fluorescence – cell-based, HEK293-NOX2, PMA-stimulated, NOX inhibitor project, primary screen (AID 1159). Further: test concentration not given here. As to conditions: 45 min, higher = more signal, called active from +8 up or from −8 down.
Experiment [19] concerns the target NADPH oxidase 4 (Homo sapiens) (UniProt Q9NPH5). The experiment can be described thus: compounds shifting NOX4 Amplex Red fluorescence – cell-based, HEK293-NOX4, tetracycline-induced, NOX inhibitor project, primary screen (AID 1160). Conditions: HEK293-NOX4, Amplex Red H2O2 fluorescence, 45 min; higher = more signal, called active from +8 up or from −8 down.
Experiment [20] deals with NADPH oxidase 5 (Homo sapiens) (UniProt Q96PH1). The experiment can be described thus: compounds shifting NOX5 Amplex Red fluorescence – cell-based, HEK293-NOX5, NOX inhibitor project, primary screen (AID 1161). Conditions: HEK293-NOX5, ionomycin, 45 min, higher = more signal.
Sequence of NADPH oxidase 5 (Homo sapiens) (Q96PH1 whole entry, looked up): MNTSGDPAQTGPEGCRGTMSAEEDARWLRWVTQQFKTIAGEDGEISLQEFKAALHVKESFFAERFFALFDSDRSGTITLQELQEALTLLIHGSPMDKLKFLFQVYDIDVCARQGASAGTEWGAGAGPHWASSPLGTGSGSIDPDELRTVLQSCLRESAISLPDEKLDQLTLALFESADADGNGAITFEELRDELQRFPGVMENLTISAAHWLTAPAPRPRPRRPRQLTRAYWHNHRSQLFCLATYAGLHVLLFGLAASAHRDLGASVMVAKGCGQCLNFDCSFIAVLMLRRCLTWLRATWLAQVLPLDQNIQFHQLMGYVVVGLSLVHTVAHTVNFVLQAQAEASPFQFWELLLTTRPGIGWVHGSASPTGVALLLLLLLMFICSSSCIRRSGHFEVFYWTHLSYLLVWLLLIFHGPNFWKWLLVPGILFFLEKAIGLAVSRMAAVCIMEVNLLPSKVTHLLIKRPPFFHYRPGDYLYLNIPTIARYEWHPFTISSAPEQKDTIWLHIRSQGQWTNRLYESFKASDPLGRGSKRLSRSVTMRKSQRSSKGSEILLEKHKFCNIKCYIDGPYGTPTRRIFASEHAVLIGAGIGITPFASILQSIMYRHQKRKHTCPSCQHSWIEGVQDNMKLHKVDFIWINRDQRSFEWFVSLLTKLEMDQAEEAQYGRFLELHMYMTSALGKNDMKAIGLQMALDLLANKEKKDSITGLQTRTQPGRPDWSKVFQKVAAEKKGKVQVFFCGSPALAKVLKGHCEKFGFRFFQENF

Sequence of Torsin-1A (Homo sapiens) (O14656 whole entry, looked up): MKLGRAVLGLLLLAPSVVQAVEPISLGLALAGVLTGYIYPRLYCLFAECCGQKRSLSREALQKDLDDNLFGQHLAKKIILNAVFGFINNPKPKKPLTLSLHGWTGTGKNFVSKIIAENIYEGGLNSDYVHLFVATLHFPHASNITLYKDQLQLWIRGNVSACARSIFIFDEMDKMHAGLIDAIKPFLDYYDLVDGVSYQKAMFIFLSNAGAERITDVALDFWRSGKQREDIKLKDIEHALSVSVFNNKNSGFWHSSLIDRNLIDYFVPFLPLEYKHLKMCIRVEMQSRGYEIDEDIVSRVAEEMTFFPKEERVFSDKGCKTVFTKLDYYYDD
Sequence of NADPH oxidase 4 (Homo sapiens) (Q9NPH5 whole entry, looked up): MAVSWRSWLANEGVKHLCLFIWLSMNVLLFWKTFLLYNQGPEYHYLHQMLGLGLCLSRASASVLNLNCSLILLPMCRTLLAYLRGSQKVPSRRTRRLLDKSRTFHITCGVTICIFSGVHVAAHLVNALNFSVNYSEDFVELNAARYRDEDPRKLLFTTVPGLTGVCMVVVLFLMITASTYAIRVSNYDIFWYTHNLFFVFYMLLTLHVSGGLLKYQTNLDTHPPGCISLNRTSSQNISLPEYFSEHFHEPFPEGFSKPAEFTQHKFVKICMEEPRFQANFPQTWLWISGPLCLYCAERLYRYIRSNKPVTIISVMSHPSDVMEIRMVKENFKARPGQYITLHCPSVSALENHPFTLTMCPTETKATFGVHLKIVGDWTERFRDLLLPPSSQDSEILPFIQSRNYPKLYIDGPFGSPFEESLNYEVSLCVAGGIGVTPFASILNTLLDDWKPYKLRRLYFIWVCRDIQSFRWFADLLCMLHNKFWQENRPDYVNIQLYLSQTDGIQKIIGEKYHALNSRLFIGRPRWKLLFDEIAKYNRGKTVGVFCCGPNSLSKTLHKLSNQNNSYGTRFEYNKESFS
Sequence of NADPH oxidase 2 (Homo sapiens) (P04839 whole entry, looked up): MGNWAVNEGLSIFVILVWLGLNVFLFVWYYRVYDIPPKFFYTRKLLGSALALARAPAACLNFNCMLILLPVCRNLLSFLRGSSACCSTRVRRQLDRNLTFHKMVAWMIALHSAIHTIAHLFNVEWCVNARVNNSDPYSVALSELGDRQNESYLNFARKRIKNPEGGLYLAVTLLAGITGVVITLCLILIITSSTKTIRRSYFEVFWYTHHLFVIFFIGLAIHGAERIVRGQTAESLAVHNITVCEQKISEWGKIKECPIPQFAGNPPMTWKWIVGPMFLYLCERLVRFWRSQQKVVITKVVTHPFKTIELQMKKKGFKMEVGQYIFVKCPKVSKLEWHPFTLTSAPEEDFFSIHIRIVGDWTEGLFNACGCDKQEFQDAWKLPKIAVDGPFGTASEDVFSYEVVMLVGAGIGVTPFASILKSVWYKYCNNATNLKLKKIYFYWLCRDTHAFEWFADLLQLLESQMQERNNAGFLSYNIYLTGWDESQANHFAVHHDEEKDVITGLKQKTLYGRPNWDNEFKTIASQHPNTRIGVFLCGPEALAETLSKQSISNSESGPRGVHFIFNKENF
Sequence of Streptavidin (Streptomyces avidinii) (P22629 whole entry, looked up): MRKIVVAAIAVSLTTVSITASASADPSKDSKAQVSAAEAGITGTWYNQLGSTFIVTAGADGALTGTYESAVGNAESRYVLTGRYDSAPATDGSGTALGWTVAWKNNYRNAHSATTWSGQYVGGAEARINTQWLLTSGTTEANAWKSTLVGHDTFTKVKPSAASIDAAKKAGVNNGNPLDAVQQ

As for `COC(=O)[C@H](C)NC(=O)CCC1CC(OC(=O)NCCc2ccc(F)cc2)CC2(CCCC(COC(=O)NCCOc3ccccc3)O2)O1` (stereo not given in full), the composite z-score in experiment [1] was 0.399; in experiment [6], 0.56; in experiment [7], -0.0059; in [8] it was 0.37; in [9], 0.379; in experiment [10], 1.46. Besides, the composite z-score in experiment [12] stood at 0.0169. Moreover, the z-score is -0.471 (inactive) in experiment [2]; 0.706 (inactive) in [3]; -0.0755 (inactive) in experiment [4]; -0.501 (inactive) in [5]; -0.651 (inactive) in experiment [11]; -1.23 (inactive) in experiment [13]. Besides, the z-score was -0.257 (inactive) in experiment [14]; 0.189 (inactive) in experiment [15]; 0.199 (inactive) in experiment [16]; 0.0246 in experiment [17]; 0.749 (inactive) in [18]; 0.622 (inactive) in experiment [19]. Further, in experiment [20], the z-score is 0.382.
Consider `C[C@@H](c1ccccc1)N1C(=O)[C@H]2[C@H]3[C@H](O)[C@H](O)CC(=NOC[C@@H](O)COCc4ccco4)[C@H]3CC[C@H]2C1=O`, for which the composite z-score in [1] is -0.0017; in experiment [6] it was -0.304; in experiment [7], -0.253; in experiment [8], 3.17; in experiment [9], 2.95; in experiment [10], 1.65. This compound showed a composite z-score in experiment [12] of -0.201. Further, the z-score in [2] is 0.523 (inactive); in experiment [3], 1 (inactive); in experiment [4] it was 1.5 (inactive); in experiment [5], 0.81 (inactive); in experiment [11], -0.309 (inactive); in experiment [13] it was 2.04 (inactive). In addition, the z-score in experiment [14] is -0.0645 (inactive); in experiment [15], 0.33 (inactive); in experiment [16], 0.332 (inactive); in experiment [17], -0.632; in experiment [18] it was -1.37 (inactive); in experiment [19] it was 0.529 (inactive). For the same compound, in experiment [20], the z-score stood at 0.122.
In the case of `CCOC(=O)CCN1C(=O)[C@H]2[C@H]3[C@H](O)[C@H](O)CC(=NOCC=C(C)CCC=C(C)C)[C@@H]3CC[C@H]2C1=O`, the composite z-score in experiment [1] worked out at 0.377; in [6] it was 0.111; in experiment [7], 0.0756; in [8], 0.957; in experiment [9] it was 0.588; in experiment [10], 1.02. The composite z-score in experiment [12] was -0.193. The z-score is 0.16 (inactive) in experiment [2]; 0.0232 (inactive) in experiment [3]; 0.875 (inactive) in [4]; 0.427 (inactive) in experiment [5]; -0.879 (inactive) in experiment [11]; 0.0845 (inactive) in experiment [13]. Moreover, the z-score in experiment [14] is 0.278 (inactive); in experiment [15], -0.931 (inactive); in experiment [16] it was -0.014 (inactive); in experiment [17], 0.233; in experiment [18], -0.737 (inactive); in experiment [19] it was 0.511 (inactive). Further, the z-score in [20] is -0.0503.
As for `CO[C@@H]1COC(=O)CC=C[C@H](C)[C@H](OC)COC(=O)[C@@H]2CCCN2C(=O)CC=C[C@H]1C`, the composite z-score in experiment [1] was 0.0408; in experiment [6], -0.0406; in [7], -0.0112; in [8], 0.719; in experiment [9], 1.22; in experiment [10], 1.83. Also, the composite z-score in [12] was -0.276. Besides, the z-score in experiment [2] is -0.754 (inactive); in experiment [3], 0.243 (inactive); in [4], 0.609 (inactive); in experiment [5] it was -0.628 (inactive); in experiment [11], -0.2 (inactive); in experiment [13], 0.521 (inactive). Besides, the z-score is 0.457 (inactive) in [14]; -0.0249 (inactive) in experiment [15]; 0.158 (inactive) in experiment [16]; -0.0291 in [17]; 1.18 (inactive) in [18]; -0.686 (inactive) in experiment [19]. Moreover, the z-score in [20] was determined as 0.294.
